Assay results published in PubChem BioAssay (NCI).
“And” between values parts separate entries of the source, which are not always exact repeats. Equal values may be shown once. Compounds without any hit were thinned out: in the full panel of roughly 83,000, 20% have a hit.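 48-hour exposure, single concentration, 96-well plates; percent growth endpoint where 0 means no net growth. Active: below 10.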 A number with no mark means an inactive call. The source made the active and inactive calls.

These molecules were tested on MDA-MB-468 breast (assay: NCI-60 one-dose screen, 48 h (100 = growth as untreated, 0 = no growth, -100 = all killed)). Settings: 10 µM unless noted.

Structure (SMILES)	growth
C=CCc1ccc(OC(=O)Cc2ccccc2)c(OC)c1	100%
NC(=O)c1c(Br)c(Br)c(Br)c(Br)c1C(=O)O (tested in a mixture with another compound)	93.7% and 101%
CC(=O)O[C@H](C[C@H](C(C)C)N(C)C(=O)[C@@H](NC(=O)[C@H]1CCCCN1C)C(C)(C)C)c1nc(C(=O)N[C@@H](Cc2ccccc2)C[C@H](C)C(=O)O)cs1	4.72% (active)
Nc1c(Cl)c(Cl)nc(C(=O)O)c1Cl	107%
Cn1cc(-c2csc(-c3cn(CCN4CCOCC4)c4ccccc34)n2)c2cccnc21	63.3%
CCCCn1cc(C(=O)/C(C#N)=C/c2cc3ccccc3nc2Cl)c2cc(OC)ccc21	104%
O=C(O)C(F)F	91.4%
O=[N+]([O-])c1cccc([As]=[As]c2cccc([N+](=O)[O-])c2)c1 (centres undefined)	-78.5% (active)
COC(=O)[C@@H](C)C[C@H](Cc1ccccc1)NC(=O)c1nc([C@@H](C[C@H](C(C)C)N(C)C(=O)[C@@H](NC(=O)[C@H]2CCCN2C)C(C)C)OC(C)=O)sc1C	1.81% (active)
CC(C)CCC(=O)O[C@H]1CC[C@H]2[C@@H]3CCC4=CC(=O)CC[C@]4(C)[C@H]3CC[C@]12C	102%
COc1ccc(Nc2ccc([N+](=O)[O-])cc2[N+](=O)[O-])cc1CN(CCCl)CCCl	10.1%
O=C1C(Cl)=C(N2CCOCC2)C(=O)c2ccccc21	-81% (active)
O=[N+]([O-])c1ccc(OP(=O)(CCl)N(CCCl)CCCl)cc1 (centres undefined)	101%
COC(=O)[C@@H](C)C[C@H](Cc1ccccc1)NC(=O)c1csc([C@@H](C[C@H](C(C)C)N(C)C(=O)[C@@H](NC(=O)CN(C)C)C2CC2)OC(C)=O)n1	-0.222% (active)
O=C1CNC(c2ccccc2)c2cc(Cl)ccc2N1 (centres undefined)	104%
CCC1(CCSC#N)C(=O)NC(=O)NC1=O	107%
COCC1OC2OC3C(COC)OC(OC4C(COC)OC(OC5C(COC)OC(OC6C(COC)OC(OC7C(COC)OC(OC8C(COC)OC(OC1C(O)C2O)C(O)C8O)C(O)C7O)C(O)C6O)C(O)C5O)C(O)C4O)C(O)C3O (centres undefined) (tested in a mixture with another compound)	105%
CCNc1nc(Cl)nc(NCC)n1	106%
CC1(C)N=C(N)N=C(N)N1c1ccc(OCCCCOc2ccc(S(=O)(=O)F)cc2)c(Cl)c1	-16.2% (active)
CC(C)(C)[Si](C)(C)OC1[C@@H](O[Si](C)(C)C(C)(C)C)[C@@H](CNC(=O)NC(=O)CF)O[C@H]1n1cnc2c(NC(=O)Nc3ccccc3)ncnc21 (some centres undefined)	90.5%
CCCCCCC(=O)NC1=C(N2CC2)C(=O)C(NC(=O)CCCCCC)=C(N2CC2)C1=O	23.2%
CC(=O)c1cccc(S(=O)(=O)F)c1	93.6%
O=[N+]([O-])/C=C/c1ccc([N+](=O)[O-])cc1	77.7%
C=CCOC(=O)C(Br)CC (centres undefined)	98%
